An excerpt weighted towards active compounds, which were near 11% of everything screened.
VDR inh – blocks the human vitamin D receptor. P11473. VDR-SRC2-3 peptide fluorescence polarization, 2 h. Potency, µM, without a hit: max response, negative = inhibition, usual class: inhibitors. 0.93% of 400,000 active. AID 504847; note: % is set by controls: 0 for no effect and ±100 for the full control effect
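The screen uses fluorescence polarization to detect compounds that interfere with recruitment of the SRC2-3 coactivator peptide to VDR; plates are read after 2 h at room temperature.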
PLK1 PBD inh – inhibitors of human PLK1 polo-box domain binding; P53350; Plk1 PBD binding of FITC phosphopeptide, fluorescence polarization; Potency, µM, for the others: max response, negative = inhibition, actives largely listed as inhibitors; 2.8% of 360,000 active; note: series mostly up to about 57 µM; % is set by controls: 0 for no effect and ±100 for the full control effect; nearly all actives have a fitted effect of over 65% in size
Target sequence (P53350 whole entry, looked up, the tested form may be a part): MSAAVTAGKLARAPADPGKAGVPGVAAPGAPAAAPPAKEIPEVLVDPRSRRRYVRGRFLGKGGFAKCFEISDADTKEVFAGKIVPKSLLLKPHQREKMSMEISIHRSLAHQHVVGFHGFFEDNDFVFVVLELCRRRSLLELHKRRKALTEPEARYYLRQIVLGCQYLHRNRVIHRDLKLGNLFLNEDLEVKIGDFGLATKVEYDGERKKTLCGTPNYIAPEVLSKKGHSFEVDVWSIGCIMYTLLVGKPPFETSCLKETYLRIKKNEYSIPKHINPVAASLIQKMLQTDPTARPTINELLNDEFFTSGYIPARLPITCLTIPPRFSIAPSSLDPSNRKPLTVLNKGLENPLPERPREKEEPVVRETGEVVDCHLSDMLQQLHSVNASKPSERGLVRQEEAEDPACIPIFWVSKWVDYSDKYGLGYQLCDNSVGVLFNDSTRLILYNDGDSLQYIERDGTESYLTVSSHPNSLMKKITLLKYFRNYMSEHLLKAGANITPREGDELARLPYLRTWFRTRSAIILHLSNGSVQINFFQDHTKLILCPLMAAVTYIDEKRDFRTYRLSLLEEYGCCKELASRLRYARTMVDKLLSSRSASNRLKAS
BAZ2B block – blocks human BAZ2B. AlphaScreen BAZ2B-H3K14Ac peptide displacement. Potency, µM (series often up to 114 µM), for inactives: at the highest dose activity change, negative = inhibition, usual class: inhibitors. 4.4% of 360,000 active. AID 504333; note: % is set by controls: 0 for no effect and ±100 for the full control effect; nearly all actives have a fitted effect of over 60% in size
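BAZ2B (50 nM) with biotin-H3(5-23)K14Ac peptide (50 nM) in PBS pH 7.4, 0.01% Tween-20, preformed 30 min, then compound 30 min at room temperature; top concentration 110uM. AlphaScreen streptavidin donor/nickel chelate acceptor beads (10 ug/mL final), 20 min dark, signal read.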
JMJD2A Tudor – inhibitors of human JMJD2A Tudor domain. AlphaScreen JMJD2A-Tudor / H3K4me3 peptide binding. 4.4% of 390,000 active. O75164. Potency, µM (highest dose often 114 µM), inactives show at the highest dose activity change, negative = inhibition, actives largely listed as inhibitors; note: % is set by controls: 0 for no effect and ±100 for the full control effect; nearly all actives have a fitted effect of over 50% in size
G9a inh – blocks human histone lysine methyltransferase G9a. Q96KQ7. G9a H3K9 monomethylation, AlphaScreen, 2 h. Potency, µM (titrated, usually from 102 µM), without a hit: top-dose activity, negative = inhibition, hits mostly inhibitors. 8.8% of 350,000 active; note: % is set by controls: 0 for no effect and ±100 for the full control effect; nearly all actives have a fitted effect of over 75% in size
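G9a (20 nM) was preincubated 15 min with compound, then reacted 2 h at room temperature with 500 nM biotin-H3K9 peptide and 20 µM SAM. Monomethyl-H3K9 detected by AlphaScreen using anti-H3K9me1 antibody.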
HP1b binding inh – HP1-beta chromodomain-methylated histone interaction inhibition. P83916. AlphaScreen HP1-beta / biotin-H3K9me3 peptide binding. Potency, µM (highest dose often 114 µM), without a hit: at the top dose activity change, negative = inhibition, actives largely listed as inhibitors. 0.56% of 390,000 active. AID 540317; note: nearly all actives have a fitted effect of over 70% in size
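AlphaScreen: HP1-beta (50 nM) preformed 30 min with biotin-H3(1-18)K9me3 peptide (50 nM) in PBS pH 7.4, 0.01% Tween-20. Compound added for 30 min at RT, then streptavidin donor/nickel chelate acceptor beads (10 ug/mL) for 30 min.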
The depositor's hits bear a star; ? = inconclusive; · = no result given; [ ] = dose if it differs, or a comment. Calls come from the whole dose curve; as a rule, active = well fitted curve in the direction sought with a large enough effect; inconclusive = small, poorly fitted or top-dose-only effect, or another doubt; inactive = no such curve, though single readings can be large; an effect the other way counts as inactive or inconclusive. Potency is the fitted concentration of half-maximal effect.

SMILES	VDR inh	PLK1 PBD inh	BAZ2B block	JMJD2A Tudor	G9a inh	HP1b binding inh
CCOc1ccc(/C=C2\NC(=S)NC2=O)cc1	-5%	-13%	-11%	-19%[11.4 µM]	45µM*	30%
Cc1cccc([S+](=O)([O-])NC2CCN(C#N)CC2)c1	·	·	·	7%	·	·
C=C1CCN(C(C(=O)NCc2ccc(Cl)c(Cl)c2)C(C)C)S(=O)(=O)c2ccccc21 (stereo not given)	-10%	·	·	-3%	·	33%
COc1ccc(C2C=C(C34CC5CC(CC(C5)C3)C4)NC(=S)N2)cc1 (stereo not given)	?	12µM*	?	?	?	-7%
CCn1cnc2cc(NCc3nc4ccccc4n3Cc3ccccc3)ccc21	16%	-1%	40µM*	45µM*	?	-6%
O=C1/C(=C\c2ccc(O)cc2)SC(=S)N1/N=C/c1ccc(O)cc1	-1%	53%	?	-32%	·	-8%
COc1ccc(Br)cc1CN1CCN(c2ncccn2)CC1	1%	3%	·	22µM*	·	?
Cc1ccc(Nc2c(-c3ccc(N(C)C)cc3)nc3ccccn23)cc1	-26%	·	-20%	7.9µM*	?	?
CCOCCCNC(=O)C(c1ccccc1)N(Cc1ccc2c(c1)OCO2)C(=O)c1ccccc1O (stereo not given)	14%	-8%	13%	-8%	-33%	7%
O=C(CSc1nc2ccccc2n1CC(=O)N1CCCCC1)N1CCCCC1	0%	0%	20%	2%	39%[59 µM]	19%
CCN1C(=O)[C@@H]2C(C(=O)c3cnccn3)=NN[C@@H]2C1=O	3%	-23%	-14%	45µM*	·	-2%
COc1ccc(N2C(=O)C3C(C2=O)C3(c2ccccc2)c2ccccc2)cc1 (stereo not given)	-1%	1%	-5%	-14%	10%	23%
CN1CCc2c(sc3c2C(=O)NC(c2ccccc2)N3)C1 (stereo not given)	71µM*	-16%	-1%	-22%	40µM*	0%
CC1CC=CC2C1C(=O)N(Cc1ccccc1)C2c1ccc(/C=C/c2ccccc2)cc1F (stereo not given)	-10%	·	·	-10%	·	33%
Cc1ccoc1C(=O)N1CCCCC1C(=O)O (stereo not given)	?	15µM*	·	-22%[11.4 µM]	-41%	?
COC(=O)c1ccc(Cl)cc1NC(=O)Nc1nnc(N(C)Cc2ccccc2)s1	13%	·	4%	18%	-18%[59 µM]	74%
Cc1ccc2c(c1)c1c(c(=O)n(-c3ccccc3C)c(=O)n1Cc1ccccc1F)n2C	6%	·	1%	10%	-2%[59 µM]	44%
COc1ccc(OC(=O)c2nc(SCc3ccccc3C)ncc2Cl)cc1	13%	·	25%	3%	44%[59 µM]	65%
Cc1cccc(-c2nnc(NC(=O)c3ccc(Cl)cc3)o2)c1	-1%	-19%	9%	-4%	8.9µM*	22%
CCN(CCCc1ccccc1)CCCc1ccccc1	-10%	-15%	?	22µM*	?	-9%
O=C(CN1CCc2ccccc2C1)NC1CCCC1	3%	-4%	-12%	-17%	?	31%
Cc1cccc(C)c1Nc1oc(-c2ccccc2)nc1-c1ccccc1F	-2%	·	·	·	·	·
[O-]/C(=C(\C(=S)Nc1cccc2ccccc12)[n+]1ccccc1)c1ccc2c(c1)OCCO2	-9%	?	56µM*	?	8.9µM*	-16%
COc1cc(C2NC(C(=O)O)CS2)ccc1OCc1ccccc1C#N (stereo not given)	·	·	-3%	·	20µM*	·
COc1ccc(/C=C2/SC(=S)N(n3c(C)ccc3C)C2=O)cc1	4%	-5%	10µM*	35µM*	16µM*	?
SMILES	VDR inh	PLK1 PBD inh	BAZ2B block	JMJD2A Tudor	G9a inh	HP1b binding inh
O=C(Cc1csc2ccccc12)NCc1ccc(F)cc1	7%	·	-2%	-11%	3%[59 µM]	11%
CC(C)(C)NC(=S)Nc1ccc(Nc2ccccc2)cc1	-24%	30µM*	28µM*	32µM*	11µM*	-39%
CNc1cc(CSC)nc(SCc2ccc(Cl)c(Cl)c2)n1	-10%	-2%	6%	-4%	32µM*	62%
Cc1noc(C)c1-c1cccc(-c2nn3c(=O)cc(N4CCNCC4)nc3s2)c1	·	·	·	-26%	·	·
O=S(=O)(NCCCCCNS(=O)(=O)c1ccccc1)c1ccccc1	-22%	30µM*	13%	-13%[11.4 µM]	?	-5%
CC(C)(CC(=O)O)CC(=O)Nc1ccc(Oc2ccc(C(C)(C)C)cc2)nc1	-6%	-13%	-3%	-13%	?	43%
COc1ccc(OCC(=O)Nc2ccc(S(=O)(=O)N3CCCC3)cc2)cc1	6%	-9%	-9%	-5%	4%	4%
Cc1cc(C)c(C(=O)c2ccccc2)c(C)c1	-23%	-10%	·	64%	·	88%
Cc1cccc(N(Cc2cc3ccccc3[nH]c2=O)C(=O)c2ccco2)c1C	14%	-2%	-6%	-10%	3%[12.7 µM]	19%
Cc1cc(OC(=O)c2cc(-c3ccc4c(c3)OCCO4)on2)ccc1Cl	10%	·	-2%	22%	8%[59 µM]	82%
O=C1CCN2C=Nc3cccc4ccc1c2c34	-16%	3.8µM*	7%	6%	-9%[2.33 µM]	46%
CCCCn1c(N)c(N(CC)C(=O)CSCC(=O)Nc2ccc(OC)cc2)c(=O)[nH]c1=O	-14%	-12%	12%	4%	50µM*	24%
COc1cc(OC)c(/C=N/n2c(C3CCCCC3)n[nH]c2=S)c(OC)c1	-14%	-8%	-18%	4µM*	1.3µM*	0%
COc1ccc(N2CCN(C3CCCN(Cc4ccc(F)c(F)c4)C3)CC2)cc1 (stereo not given)	1%	-3%	?	?	45µM*	-20%
Cc1ccc(NC(=O)c2cc(NC(=O)c3ccccc3C(=O)O)ccc2N2CCCCC2)cc1	-23%	?	?	-22%	14µM*	14%
O=C(CC(=O)c1ccccc1)c1ccccc1	-14%	-8%	·	161%	-4%[2.33 µM]	285%

High-throughput results as filed in PubChem.
